Records with an inconclusive call do not appear. Calls of active or inactive are those of the source. Calls come from the whole dose curve; as a rule, active = well fitted curve in the direction sought with a large enough effect; inconclusive = small, poorly fitted or top-dose-only effect, or another doubt; inactive = no such curve, though single readings can be large; an effect the other way counts as inactive or inconclusive.
Legend:
[1] = qHTS of pediatric cancer cell lines to identify multiple opportunities for drug repurposing: Confirmatory screen for NB1643 cells (AID 1347109); note: nearly all actives have a fitted effect of over 45% in size
Procedure, shortened: (§1)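 Viability after 48 h compound treatment at 37C, 500-1,000 cells/well, read as ATP luminescence with CellTiter-Glo. Primary screens used 11-point (MIPE, 0.78 nM-46 µM) or 8-point (NPC, 0.59 nM-46 µM) final concentrations; follow-up screens used 11-point dilutions.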

[2] = qHTS of pediatric cancer cell lines to identify multiple opportunities for drug repurposing: Confirmatory screen for A673 cells (AID 1347110); note: nearly all actives have a fitted effect of over 65% in size
Procedure, shortened: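 Viability was read as ATP luminescence (CellTiter-Glo) after 48 h of compound exposure at 37 C in A673 cells seeded at 500-1,000/well. Titrations reached 46 uM final, with 11 points in the confirmatory screen. Concentration-response curves were fitted directly.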

[3] = qHTS of pediatric cancer cell lines to identify multiple opportunities for drug repurposing: Confirmatory screen for SK-N-MC cells (AID 1347111);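 note: cells exposed to compound for 48 h before the readout; nearly all actives have a fitted effect of over 70% in size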
Procedure, shortened: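 SK-N-MC cells at 500-1,000 cells/well in growth media were pre-incubated 5 h, then exposed to compounds at 11-point dilutions for 48 h at 37 degrees C, 5% CO2. Viability was read as CellTiter-Glo luminescence.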

[4] = qHTS of pediatric cancer cell lines to identify multiple opportunities for drug repurposing: Confirmatory screen for BT-12 cells (AID 1347112); note: nearly all actives have a fitted effect of over 55% in size
Procedure, shortened: as §1

[5] = qHTS of pediatric cancer cell lines to identify multiple opportunities for drug repurposing: Confirmatory screen for LAN-5 cells (AID 1347113); note: nearly all actives have a fitted effect of over 65% in size
Procedure, shortened: as §1

[6] = qHTS of pediatric cancer cell lines to identify multiple opportunities for drug repurposing: Confirmatory screen for DAOY cells (AID 1347114); note: nearly all actives have a fitted effect of over 65% in size
Procedure, shortened: (§2)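 Viability measured as metabolically active cells via CellTiter-Glo luminescence following 48 hours of compound exposure, 11-point dilutions in confirmatory testing. 500-1,000 cells/well plated 5 hours before dosing; controls were DMSO and 2.3 µM bortezomib.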

[7] = qHTS of pediatric cancer cell lines to identify multiple opportunities for drug repurposing: Confirmatory screen for NB-EBc1 cells (AID 1347115); note: nearly all actives have a fitted effect of over 45% in size
Procedure, shortened: as §1

[8] = qHTS of pediatric cancer cell lines to identify multiple opportunities for drug repurposing: Confirmatory screen for TC32 cells (AID 1347118); note: nearly all actives have a fitted effect of over 65% in size
Procedure, shortened: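 Measured quantity: luminescence from CellTiter-Glo, reflecting metabolically active TC32 cells following 48 h of compound. Curves came straight from multi-point titrations, with 8 or 11 points in primary and 11 in confirmatory screening.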

[9] = qHTS of pediatric cancer cell lines to identify multiple opportunities for drug repurposing: Confirmatory screen for MG 63 (6-TG R) cells (AID 1347119); note: nearly all actives have a fitted effect of over 55% in size
Procedure, shortened: as §1

[10] = qHTS of pediatric cancer cell lines to identify multiple opportunities for drug repurposing: Confirmatory screen for control Hh wild type fibroblast cells (AID 1347121); note: nearly all actives have a fitted effect of over 70% in size
Procedure, shortened: as §1

[11] = qHTS of pediatric cancer cell lines to identify multiple opportunities for drug repurposing: Confirmatory screen for U-2 OS cells (AID 1347122); note: nearly all actives have a fitted effect of over 65% in size
Procedure, shortened: as §1

[12] = qHTS of pediatric cancer cell lines to identify multiple opportunities for drug repurposing: Confirmatory screen for Rh41 cells (AID 1347123); note: nearly all actives have a fitted effect of over 60% in size
Procedure, shortened: as §1

[13] = qHTS of pediatric cancer cell lines to identify multiple opportunities for drug repurposing: Confirmatory screen for Rh18 cells (AID 1347125); note: nearly all actives have a fitted effect of over 55% in size
Procedure, shortened: as §1

[14] = qHTS of pediatric cancer cell lines to identify multiple opportunities for drug repurposing: Confirmatory screen for Saos-2 cells (AID 1347127); note: nearly all actives have a fitted effect of over 60% in size
Procedure, shortened: as §1

[15] = qHTS of pediatric cancer cell lines to identify multiple opportunities for drug repurposing: Confirmatory screen for SJ-GBM2 cells (AID 1347116); note: nearly all actives have a fitted effect of over 60% in size
Procedure, shortened: as §2

[16] = qHTS of pediatric cancer cell lines to identify multiple opportunities for drug repurposing: Confirmatory screen for BT-37 cells (AID 1347117); note: nearly all actives have a fitted effect of over 55% in size
Procedure, shortened: as §1

[17] = qHTS of pediatric cancer cell lines to identify multiple opportunities for drug repurposing: Confirmatory screen for OHS-50 cells (AID 1347128)
Procedure, shortened: as §1

[18] = qHTS of pediatric cancer cell lines to identify multiple opportunities for drug repurposing: Confirmatory screen for SK-N-SH cells (AID 1347129); note: nearly all actives have a fitted effect of over 60% in size
Procedure, shortened: as §1

[19] = qHTS of pediatric cancer cell lines to identify multiple opportunities for drug repurposing: Confirmatory screen for RD cells (AID 1347124)
Procedure, shortened: as §1
Potency is the fitted concentration of half-maximal effect.

SMILES	Potency [1]	Potency [2]	Potency [3]	Potency [4]	Potency [5]	Potency [6]	Potency [7]	Potency [8]	Potency [9]	Potency [10]	Potency [11]	Potency [12]	Potency [13]	Potency [14]	Potency [15]	Potency [16]	Potency [17]	Potency [18]	Potency [19]	outcome [15]
CN(C)CC[C@H](CSc1ccccc1)Nc1ccc(S(=O)(=O)NC(=O)c2ccc(N3CCN(Cc4ccccc4-c4ccc(Cl)cc4)CC3)cc2)cc1[N+](=O)[O-]	414 nM (active)	14700 nM (active)	3690 nM (active)	inactive	414 nM (active)	16500 nM (active)	8270 nM (active)	20800 nM (active)	1470 nM (active)	inactive	737 nM (active)	4650 nM (active)	1310 nM (active)	5850 nM (active)						
COc1ccc(-c2ccc3ncc4c(c3c2)n(-c2ccc(N3CCNCC3)c(C(F)(F)F)c2)c(=O)n4C)cn1	1040 nM (active)	131 nM (active)	82.7 nM (active)	7370 nM (active)		2330 nM (active)	928 nM (active)		32.9 nM (active)	10400 nM (active)	465 nM (active)	58.5 nM (active)	414 nM (active)		465 nM (active)	208 nM (active)	369 nM (active)	132 nM (active)		
COc1cc([C@@H]2c3cc4c(cc3[C@@H](O[C@@H]3O[C@@H]5CO[C@@H](C)O[C@@H]5[C@H](O)[C@@H]3O)[C@H]3COC(=O)[C@H]23)OCO4)cc(OC)c1O	1470 nM (active)	4650 nM (active)	1040 nM (active)		1470 nM (active)		1470 nM (active)		5850 nM (active)	inactive		4140 nM (active)		5220 nM (active)	9270 nM (active)	737 nM (active)	8270 nM (active)			
C[C@@H]1[C@H](O)[C@@H](C)C=CC=CC=CC=CC=CC=CC=C[C@H](O[C@@H]2O[C@H](C)[C@H](O)[C@H](N)[C@@H]2O)C[C@@H]2O[C@](O)(C[C@@H](O)C[C@@H](O)[C@H](O)CC[C@@H](O)C[C@@H](O)CC(=O)O[C@H]1C)C[C@H](O)[C@@H]2C(=O)O	inactive	inactive	10400 nM (active)	inactive	inactive	inactive	inactive		inactive	inactive	inactive	inactive	inactive	inactive		inactive	inactive	inactive		
NC(N)=Nc1nc(CSCCC(N)=NS(N)(=O)=O)cs1	inactive	inactive	inactive	inactive	inactive	inactive	inactive		inactive	inactive	inactive	inactive	inactive	inactive		inactive	inactive	inactive	inactive	
Nc1ncnc2c1ncn2[C@@H]1O[C@H](CO)[C@@H](O)[C@@H]1O	14700 nM (active)	inactive	8270 nM (active)		13100 nM (active)	inactive					10400 nM (active)	14700 nM (active)		9270 nM (active)		14700 nM (active)		inactive		
CCOC(=O)[C@H](CCc1ccccc1)N[C@@H](C)C(=O)N1CCCC1C(=O)O (some centres undefined)	7370 nM (active)	4140 nM (active)	14700 nM (active)		9270 nM (active)	inactive						9270 nM (active)	13100 nM (active)	11700 nM (active)				inactive	13100 nM (active)	
CC(C)(C)c1[nH]cnc1C=c1[nH]c(=O)c(=Cc2ccccc2)[nH]c1=O	11.4 nM (active)	32 nM (active)	10.1 nM (active)	202 nM (active)	11.4 nM (active)	18 nM (active)	18 nM (active)	10.1 nM (active)				22.7 nM (active)	16 nM (active)			14.3 nM (active)				inactive [at 0.556 µM]
Cc1ccc(S(=O)(=O)Nc2nc3ccccc3nc2Nc2ccc3nsnc3c2)cc1	9100 nM (active)	inactive	256 nM (active)	inactive			inactive		16200 nM (active)	inactive			inactive			1290 nM (active)		inactive		
COC(=O)[C@H](c1ccccc1Cl)N1CCc2sccc2C1	inactive	inactive	inactive	inactive	inactive	inactive	inactive		inactive	inactive	inactive	inactive	inactive	inactive	inactive	inactive	inactive	inactive		
Cc1ccc(C(=O)N(CCCN)[C@@H](c2oc3cc(Cl)ccc3c(=O)c2Cc2ccccc2)C(C)C)cc1	6570 nM (active)	1.9 nM (active)	5.9 nM (active)	10.4 nM (active)	14700 nM (active)	5.2 nM (active)	8270 nM (active)	10.4 nM (active)	23.3 nM (active)		36.9 nM (active)	9.3 nM (active)	26100 nM (active)	9.3 nM (active)		11.7 nM (active)	9.3 nM (active)			
CC1(C)OC2CC3C4CC(F)C5=CC(=O)C=CC5(C)C4C(O)CC3(C)[C@]2(C(=O)CO)O1 (some centres undefined)	inactive	inactive	inactive	inactive	inactive	inactive	inactive		inactive	inactive	inactive		inactive	inactive	inactive	inactive	inactive	inactive		
